Source: the supplement of paper PMC9023506
Structures can show the parent of a compound that is named as a salt.

What follows are molecules tested on Danio rerio larvae (5 dpf) (assay: activity during period 15 (no stimuli), difference vs DMSO (percentage points (treated minus DMSO)); higher = more of the behaviour than the DMSO vehicle control). Details: 10 µM; exposure time: 3 h pre-incubation + 3 h imaging.
Experimental: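 5-dpf wild-type zebrafish larvae were imaged in 96-well plates. They were treated with 190 Tocris FDA-approved drugs at 10 µM (1 µl/ml DMSO) for 3 h before and 3 h during imaging at 28.5 °C, 48 larvae per drug. Automated image analysis gave % time moving and optomotor responses. Values are drug group mean minus DMSO vehicle mean (n=844), in percentage points, for 10 behaviours.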
For `C=C1C[C@@H]2[C@H](CC[C@]3(C)C(=O)CC[C@@H]23)[C@@]2(C)C=CC(=O)C=C12` [Exemestane], the “activity during period 15” value was -15.7.
With `CN1C[C@H](C(=O)N[C@]2(C)O[C@@]3(O)[C@@H]4CCCN4C(=O)[C@H](Cc4ccccc4)N3C2=O)C[C@@H]2c3cccc4[nH]cc(c34)C[C@H]21` [Dihydroergotamine mesylate] the “activity during period 15” value was 1.37.
`O=c1[nH]c2ccccc2n1C1CCN(CCCC(c2ccc(F)cc2)c2ccc(F)cc2)CC1` [Pimozide] was tested, and the “activity during period 15” value was -8.89.
In the case of `CC(O)(CS(=O)(=O)c1ccc(F)cc1)C(=O)Nc1ccc(C#N)c(C(F)(F)F)c1` (configuration not stated) [Bicalutamide], the “activity during period 15” value is reported as 5.81.
For `CC(C)C[C@H]1C(=O)N2CCC[C@H]2[C@]2(O)O[C@](NC(=O)[C@@H]3C=C4c5cccc6[nH]c(Br)c(c56)C[C@H]4N(C)C3)(C(C)C)C(=O)N12` [Bromocriptine mesylate], the “activity during period 15” value was 3.6.
For `C=CCN1C[C@H](C(=O)N(CCCN(C)C)C(=O)NCC)C[C@@H]2c3cccc4[nH]cc(c34)C[C@H]21` [Cabergoline], the “activity during period 15” value was -8.5.
In the case of `N[C@@H]1C[C@H]1c1ccccc1` [Tranylcypromine hydrochloride], the “activity during period 15” value is reported as -10.3.
For `CC[C@@H](C(N)=O)N1CCCC1=O` [Levetiracetam], the “activity during period 15” value was 4.21.
With `COc1cc2c(cc1OC)C1CC(=O)C(CC(C)C)CN1CC2` (configuration not stated) [Tetrabenazine] the “activity during period 15” value was 3.06.
With `CCN(C)C(=O)Oc1cccc([C@H](C)N(C)C)c1` [Rivastigmine tartrate] the “activity during period 15” value was -7.13.
In the case of `Cc1cccc([C@H](C)c2c[nH]cn2)c1C` [Dexmedetomidine hydrochloride], the “activity during period 15” value is reported as -35.2.
With `COc1ccc(C(CN(C)C)C2(O)CCCCC2)cc1` (configuration not stated) [Venlafaxine hydrochloride] the “activity during period 15” value was -20.4.
